Measured values taken from PubChem BioAssay AID1159580 (chemical genetic matrix, 2015).
In all, about 5,500 compounds went through this assay and about 2,000 (36%) were called active. Another 18% or so got no clear call; they are omitted. Cut-off read from the data, not from the text of the source: active = normalized growth mostly below about 0.91 (no sharp cut-off); inconclusive = no clear call, values can overlap the other calls; inactive = mostly above about 0.92. The list shows a part of the results.

Assay: chemical genetic growth profiling, strain panel (AID 1159580);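 note: tested at 20 µM; growth read once vehicle control cultures reached saturation at 30 °C; 1 = growth at the plate median or of vehicle wells; lower values mean less growth of the strain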
Settings: growth OD

Measured: normalized growth

Cc1onc(-c2ccccc2Cl)c1C(=O)N[C@@H]1C(=O)N2[C@@H]1SC(C)(C)[C@@H]2C(=O)O
inactive: S. cerevisiae deletion strains, locus YJR066W, strain TOR1, stronger effect = lower value 0.986 | S. cerevisiae deletion strains, locus YKL009W, strain mrt4, stronger effect = lower value 1.02 | S. cerevisiae deletion strains, locus YKL068W, stronger effect = lower value 1.02 | S. cerevisiae deletion strains, locus YKL085W, strain MDH1 (second series), stronger effect = lower value 1.02 | S. cerevisiae deletion strains, locus YKL085W, strain MDH1, stronger effect = lower value 1.02 | S. cerevisiae deletion strains, locus YKL160W, strain elf1, stronger effect = lower value 1.02 | S. cerevisiae deletion strains, locus YKL190W, strain CNB1, stronger effect = lower value 1.01 | S. cerevisiae deletion strains, locus YKR001C, strain vps1, stronger effect = lower value 1.03 | S. cerevisiae deletion strains, locus YKR026C, strain gcn3, stronger effect = lower value 1.05 | S. cerevisiae deletion strains, locus YKR091W, strain srl3, stronger effect = lower value 1.02 | S. cerevisiae deletion strains, locus YLL001W, strain dnm1, stronger effect = lower value 1.02 | S. cerevisiae deletion strains, locus YLL026W, stronger effect = lower value 1.01 | S. cerevisiae deletion strains, locus YLL041C, strain sdh2, stronger effect = lower value 1.02 | S. cerevisiae deletion strains, locus YLR027C, strain aat2, stronger effect = lower value 1.01 | S. cerevisiae deletion strains, locus YLR039C, strain RIC1, stronger effect = lower value 1.02 | S. cerevisiae deletion strains, locus YLR058C, strain SHM2, stronger effect = lower value 1.02 | S. cerevisiae deletion strains, locus YLR102C, strain apc9, stronger effect = lower value 1.03 | S. cerevisiae deletion strains, locus YLR113W, strain HOG1, stronger effect = lower value 1.05 | S. cerevisiae deletion strains, locus YLR221C, strain rsa3, stronger effect = lower value 0.979 | S. cerevisiae deletion strains, locus YLR258W, strain gsy2, stronger effect = lower value 1.02 | S. cerevisiae deletion strains, locus YLR262C, strain YPT6 (second series), stronger effect = lower value 1 | S. cerevisiae deletion strains, locus YLR262C, strain YPT6, stronger effect = lower value 1.01 | S. cerevisiae deletion strains, locus YLR268W, strain sec22, stronger effect = lower value 1.04 | S. cerevisiae deletion strains, locus YLR320W, strain mms22, stronger effect = lower value 1 | S. cerevisiae deletion strains, locus YLR330W, strain CHS5, stronger effect = lower value 1.01 | S. cerevisiae deletion strains, locus YLR342W, strain FKS1 (second series), stronger effect = lower value 1.02 | S. cerevisiae deletion strains, locus YLR342W, strain FKS1, stronger effect = lower value 1.02 | S. cerevisiae deletion strains, locus YLR357W, strain rsc2, stronger effect = lower value 1.03 | S. cerevisiae deletion strains, locus YLR370C, strain arc18, stronger effect = lower value 1.02 | S. cerevisiae deletion strains, locus YLR371W, strain rom2, stronger effect = lower value 1.03 | S. cerevisiae deletion strains, locus YLR384C, strain iki3, stronger effect = lower value 1.02 | S. cerevisiae deletion strains, locus YLR418C, strain cdc73, stronger effect = lower value 1.04 | S. cerevisiae deletion strains, locus YML016C, strain PPZ1, stronger effect = lower value 1.01 | S. cerevisiae deletion strains, locus YML032C, strain rad52, stronger effect = lower value 1.01 | S. cerevisiae deletion strains, locus YML120C, strain ndi1, stronger effect = lower value 1.04 | S. cerevisiae deletion strains, locus YML124C, strain tub3, stronger effect = lower value 1.03 | S. cerevisiae deletion strains, locus YMR058W, strain fet3, stronger effect = lower value 1.04 | S. cerevisiae deletion strains, locus YMR078C, strain ctf18, stronger effect = lower value 1.04 | S. cerevisiae deletion strains, locus YMR125W, strain sto1, stronger effect = lower value 1.04 | S. cerevisiae deletion strains, locus YMR129W, stronger effect = lower value 1.01 | S. cerevisiae deletion strains, locus YMR205C, strain PFK2, stronger effect = lower value 1.04 | S. cerevisiae deletion strains, locus YMR223W, strain ubp8, stronger effect = lower value 1.02 | S. cerevisiae deletion strains, locus YMR231W, strain pep5, stronger effect = lower value 1.02 | S. cerevisiae deletion strains, locus YMR263W, strain SAP30, stronger effect = lower value 1.02 | S. cerevisiae deletion strains, locus YMR307W, strain GAS1, stronger effect = lower value 1.03 | S. cerevisiae deletion strains, locus YNL067W, strain RPL9B, stronger effect = lower value 1.02 | S. cerevisiae deletion strains, locus YNL071W, strain lat1, stronger effect = lower value 1.01 | S. cerevisiae deletion strains, locus YNL153C, strain GIM3, stronger effect = lower value 1.01 | S. cerevisiae deletion strains, locus YNL183C, strain NPR1, stronger effect = lower value 0.968 | S. cerevisiae deletion strains, locus YNL209W, strain ssb2, stronger effect = lower value 1.01 | S. cerevisiae deletion strains, locus YNL233W, strain BNI4, stronger effect = lower value 1.01 | S. cerevisiae deletion strains, locus YNL248C, strain rpa49, stronger effect = lower value 0.948 | S. cerevisiae deletion strains, locus YNL250W, strain rad50, stronger effect = lower value 1.01 | S. cerevisiae deletion strains, locus YNL271C, strain bni1, stronger effect = lower value 1.03 | S. cerevisiae deletion strains, locus YNL298W, strain CLA4, stronger effect = lower value 1.04 | S. cerevisiae deletion strains, locus YNL307C, strain MCK1, stronger effect = lower value 1.04 | S. cerevisiae deletion strains, locus YNL322C, strain KRE1 (second series), stronger effect = lower value 1.01 | S. cerevisiae deletion strains, locus YNL322C, strain KRE1, stronger effect = lower value 1 | S. cerevisiae deletion strains, locus YNR049C, strain mso1, stronger effect = lower value 1.02 | S. cerevisiae deletion strains, locus YNR052C, strain pop2, stronger effect = lower value 1.01 | S. cerevisiae deletion strains, locus YOL012C, strain htz1 1.96 | S. cerevisiae deletion strains, locus YOL147C, strain pex11, stronger effect = lower value 1.03 | S. cerevisiae deletion strains, locus YOR001W, strain rrp6, stronger effect = lower value 1.04 | S. cerevisiae deletion strains, locus YOR061W, strain CKA2, stronger effect = lower value 1.01 | S. cerevisiae deletion strains, locus YOR069W, strain VPS5, stronger effect = lower value 1.01 | S. cerevisiae deletion strains, locus YOR070C, strain gyp1, stronger effect = lower value 1.01 | S. cerevisiae deletion strains, locus YOR080W, strain dia2, stronger effect = lower value 1.03 | S. cerevisiae deletion strains, locus YOR083W, strain WHI5, stronger effect = lower value 1.03 | S. cerevisiae deletion strains, locus YOR106W, strain vam3, stronger effect = lower value 1.03 | S. cerevisiae deletion strains, locus YOR136W, strain idh2, stronger effect = lower value 1.03 | S. cerevisiae deletion strains, locus YOR144C, strain elg1, stronger effect = lower value 1.02 | S. cerevisiae deletion strains, locus YOR184W, strain ser1, stronger effect = lower value 1.03 | S. cerevisiae deletion strains, locus YOR231W, strain MKK1, stronger effect = lower value 1.01 | S. cerevisiae deletion strains, locus YOR265W, strain rbl2, stronger effect = lower value 1.02 | S. cerevisiae deletion strains, locus YOR270C, strain vph1, stronger effect = lower value 1.04 | S. cerevisiae deletion strains, locus YOR290C, strain snf2, stronger effect = lower value 1.01 | S. cerevisiae deletion strains, locus YOR316C, strain cot1, stronger effect = lower value 1.03 | S. cerevisiae deletion strains, locus YPL051W, strain arl3, stronger effect = lower value 1.02 | S. cerevisiae deletion strains, locus YPL055C, strain LGE1, stronger effect = lower value 1.03 | S. cerevisiae deletion strains, locus YPL078C, strain atp4, stronger effect = lower value 1.03 | S. cerevisiae deletion strains, locus YPL106C, strain sse1, stronger effect = lower value 1.03 | S. cerevisiae deletion strains, locus YPL240C, strain hsp82, stronger effect = lower value 1.01 | S. cerevisiae deletion strains, locus YPL241C, strain CIN2, stronger effect = lower value 1 | S. cerevisiae deletion strains, locus YPL256C, strain CLN2, stronger effect = lower value 1.01 | S. cerevisiae deletion strains, locus YPR119W, strain clb2, stronger effect = lower value 1.03 | S. cerevisiae deletion strains, locus YPR141C, strain kar3, stronger effect = lower value 1.04 | S. cerevisiae deletion strains, locus YPR163C, strain tif3, stronger effect = lower value 1.04 | S. cerevisiae deletion strains, locus YPR167C, strain met16, stronger effect = lower value 1.03 | S. cerevisiae deletion strains, strain wtn01, stronger effect = lower value 1.02 | S. cerevisiae strains, strain wild type, stronger effect = lower value 1.01
